Inconclusive results are not listed. A number with no mark means an inactive call. Calls follow the shape of the dose curve; as a rule, active = well fitted cell-killing curve with a large enough effect in the repeat runs; inconclusive = weak or mixed curves, or effect the other way; inactive = flat fitted curve, though single readings scatter.
Assay: qHTS assay to identify small molecule agonists of the constitutive androstane receptor (CAR) signaling pathway - cell viability counter screen (AID 1224836)
Conditions: HepG2-CYP2B6-hCAR viability, CellTiter-Fluor, 23 h, PK11195 added to every well; series mostly up to 92.4 µM; viability change, negative = cytotoxic: at the top concentration
Method in brief: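 Fluorescence from CellTiter-Fluor indicates live cells after 23 h exposure. The human hepatoma line expresses hCAR and a CYP2B6-2.2kb reporter. Incubation medium contains 0.75 uM PK11195 (final).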
% is scaled to controls: 0 for no effect and ±100 for the full control effect.
Also: nearly all actives have a fitted effect of over 45% in size.

Compound | viability change, negative = cytotoxic
CC(C)(C)c1nnc(NS(=O)(=O)c2ccccc2)s1 | -0.788% [at 42.5 µM]
c1ccc(CC2=NCCN2)cc1 | 7.31% [at 42.5 µM]
CCCCCCCCCCCCN(CCCCCCCCCCCC)CCCCCCCCCCCC | 1.05%
COC(C)(C)CCCC(C)CC=O (configuration not stated) | 2.16%
C=CCS(=O)(=O)O | 6.15%
COCCCOCCCOC | -15%
NS(=O)(=O)c1ccc(C(=O)O)cc1 | 2.1% [at 42.5 µM]
COc1c(N2C[C@@H]3CCCN[C@@H]3C2)c(F)cc2c(=O)c(C(=O)O)cn(C3CC3)c12 | 1.43% [at 42.5 µM]
COC(=O)c1ccc(C)cc1C1=NC(C)(C(C)C)C(=O)N1 (configuration not stated) | -2.11%
CS(=O)(=O)O | 6.75%
CC(=O)c1ccccc1O | -0.44%
Cc1ccc(C#N)cc1 | -0.919%
O=C(O)c1ccccc1OP(=O)(O)O | 5.03% [at 42.5 µM]
O=c1[nH]c(=O)n([C@H]2C[C@H](O)[C@@H](CO)O2)cc1I | 3.99% [at 42.5 µM]
CC(C)NC(=O)NC(C)C | 2.22%
CCOC(=O)[C@H](CCc1ccccc1)N[C@@H](C)C(=O)N1[C@H](C(=O)O)C[C@@H]2CCC[C@@H]21 | 0.66% [at 42.5 µM]
COc1cc(C(=O)N2CCCCCCC2)cc(OC)c1OC | 0.335% [at 42.5 µM]
O=C(O)CCCc1ccccc1 | 7.95% [at 42.5 µM]

Compound | viability change, negative = cytotoxic
CO/N=C(/C(=O)N[C@@H]1C(=O)N2C(C(=O)OCOC(=O)C(C)(C)C)=C(C)CS[C@H]12)c1csc(N)n1 | -0.0829% [at 42.5 µM]
Cc1cc2c(cc1S(N)(=O)=O)S(=O)(=O)CCC2 | -0.0954% [at 42.5 µM]
Cc1cc(O)cc2c1O[C@](C)(CCC[C@H](C)CCC[C@H](C)CCCC(C)C)CC2 | -2.75% [at 42.5 µM]
CCOC(=O)c1c(C)n(C)c2ccc(O)cc12 | 1.56% [at 42.5 µM]
O=C(CCCN1CCN(c2ccccn2)CC1)c1ccc(F)cc1 | -4.99% [at 42.5 µM]
CCS(=O)(=O)c1ccc(OC)c(C(=O)OC)c1 | 1.89% [at 42.5 µM]
CC1=CC(C)C(C=O)CC1 (configuration not stated) | 0.41%
CCOC(=O)C(=O)OCC | -0.594%
Cn1c(N)c(N=O)c(=O)n(C)c1=O | -3.71%
Cc1sccc1Br | 6.83% [at 42.5 µM]
CCCCCSCCCCC | 1.81%
CC(=O)OCC(=O)[C@@]1(O)CCC2C3CCC4=CC(=O)CC[C@]4(C)C3[C@@H](O)C[C@@]21C (some centres not stated) | 10.8% [at 42.5 µM]
O=Cc1cccc([N+](=O)[O-])c1 | 2.72%
CN(C(=O)c1c(O)c2ccccc2n(C)c1=O)c1ccccc1 | 1.67% [at 42.5 µM]
CC(C)CCCC(C)N (configuration not stated) | -10.4% [at 42.5 µM]
CCCCOCCOCCOCCCC | 7.85%
NS(=O)(=O)c1cc(C(=O)O)cc(N2CCCC2)c1Oc1ccccc1 | 1.57% [at 42.5 µM]

Assay: qHTS assay to identify small molecule antagonists of the constitutive androstane receptor (CAR) signaling pathway - cell viability counter screen (AID 1224837)
Conditions: HepG2-CYP2B6-hCAR viability, CellTiter-Fluor, 23 h, co-treated with 50 nM CITCO; series mostly up to 92.4 µM; activity change, negative = cytotoxicity: at the top concentration
Method in brief: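 HepG2-CYP2B6-hCAR cells, 2500/well, 4 hr pre-incubation; compound titration, 15 conc.; CITCO 50 nM final; 23 hr, 37 C/5% CO2; CellTiter-Fluor, fluorescence intensity.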

Compound | activity change, negative = cytotoxicity
CC(C)(C)c1nnc(NS(=O)(=O)c2ccccc2)s1 | 7.65% [at 42.5 µM]
c1ccc(CC2=NCCN2)cc1 | -0.691% [at 42.5 µM]
CCCCCCCCCCCCN(CCCCCCCCCCCC)CCCCCCCCCCCC | 3.04%
COC(C)(C)CCCC(C)CC=O (configuration not stated) | 2.19%
C=CCS(=O)(=O)O | 4.28%
COCCCOCCCOC | -11.2%
NS(=O)(=O)c1ccc(C(=O)O)cc1 | 1.02% [at 42.5 µM]
COc1c(N2C[C@@H]3CCCN[C@@H]3C2)c(F)cc2c(=O)c(C(=O)O)cn(C3CC3)c12 | -5.44% [at 42.5 µM]
COC(=O)c1ccc(C)cc1C1=NC(C)(C(C)C)C(=O)N1 (configuration not stated) | -3.63%
CS(=O)(=O)O | 0.044%
CC(=O)c1ccccc1O | -0.996%
Cc1ccc(C#N)cc1 | 2%
O=C(O)c1ccccc1OP(=O)(O)O | 1.08% [at 42.5 µM]
O=c1[nH]c(=O)n([C@H]2C[C@H](O)[C@@H](CO)O2)cc1I | 4.86% [at 42.5 µM]
CC(C)NC(=O)NC(C)C | 1.99%
CCOC(=O)[C@H](CCc1ccccc1)N[C@@H](C)C(=O)N1[C@H](C(=O)O)C[C@@H]2CCC[C@@H]21 | 3.64% [at 42.5 µM]
COc1cc(C(=O)N2CCCCCCC2)cc(OC)c1OC | -2.34% [at 42.5 µM]

From PubChem BioAssay (Tox21)
